# Experimental data taken from PubChem BioAssay AID1347142 (National Center for Advancing Translational Sciences (NCATS), 2019).
# Results filed as inconclusive are left out. Activity calls are given as the source filed them. Calls come from the whole dose curve; as a rule, active = well fitted inhibition curve with a large enough effect; inconclusive = small, poorly fitted or top-dose-only effect; inactive = no such curve, though single readings can be large or run the other way.
# Molecular target: N-terminal Xaa-Pro-Lys N-methyltransferase 1 (Homo sapiens) (UniProt Q9BV86)
# Test: qHTS Assay for Inhibitors of N-terminal methyltransferase 1 (NTMT1): ThioGlo3 Assay Confirmatory Screen, Round 1.
# Method in brief: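 Human NTMT1 at 125 nM was preincubated 1 min at room temperature with compounds at various concentrations or 1 uM RCC1-6 control. Substrate mix (100 uM SAM, 10 uM SAHH, 15 uM ThioGlo3) was added, and fluorescence (Ex 340/Em 450 nm) was read at start and after 30 min, normalized to background.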
# Note: nearly all actives have a fitted effect of over 80% in size.
# Potency is the fitted concentration of half-maximal effect.
# N-terminal Xaa-Pro-Lys N-methyltransferase 1 (Homo sapiens), sequence (Q9BV86 whole entry, looked up): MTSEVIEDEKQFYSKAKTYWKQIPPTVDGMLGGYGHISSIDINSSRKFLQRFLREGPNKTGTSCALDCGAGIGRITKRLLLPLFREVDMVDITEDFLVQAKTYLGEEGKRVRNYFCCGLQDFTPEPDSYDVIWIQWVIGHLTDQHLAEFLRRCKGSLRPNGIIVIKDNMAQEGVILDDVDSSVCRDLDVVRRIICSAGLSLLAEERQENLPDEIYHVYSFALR
row,SMILES,Potency
1,O=C(Nc1ncnc2c1ncn2[C@@H]1O[C@@H]2COP(=O)(O)O[C@H]2[C@H]1O)c1ccccc1,inactive
2,COc1cc2c(NC3CCN(C(C)C)CC3)nc(N3CCCN(CC4CCCCC4)CC3)nc2cc1OCCCN1CCCCC1,24.1 µM (active)
3,COc1cc2c(NC3CCN(C(C)C)CC3)nc(N3CCC(N4CCCC4)CC3)nc2cc1OCCCN1CCCCC1,24.1 µM (active)
4,NCCNC(=O)Cc1ccc(NC(=O)Cc2ccc(Nc3ncnc4c3ncn4[C@@H]3O[C@H](CO)[C@@H](O)[C@H]3O)cc2)cc1,inactive
5,COc1cc2nc(N3CCN(C)CC3)nc(N3CCOCC3)c2cc1OC,21.5 µM (active)
6,COc1cc2nc(N3CCN(C)CC3)nc(NCCCN(C)C)c2cc1OC,27.1 µM (active)
7,OC[C@H]1O[C@@H](n2cnc3c(Nc4ccccc4)ncnc32)[C@H](O)[C@@H]1O,inactive
8,COc1cc2nc(N3CCN(C)CC3)nc(NC3CCCC3)c2cc1OC,24.1 µM (active)
9,COc1cc2c(NC3CCN(C4CCCCC4)CC3)nc(N3CCCCC3)nc2cc1OCCCN1CCCCC1,24.1 µM (active)
10,COc1cc2c(NC3CCN(C4CCCCC4)CC3)nc(N3CCCCC3)nc2cc1OCCOCCN(C)C,24.1 µM (active)
11,COc1cc2c(NC3CCN(C)CC3)nc(N3CCN(C)CC3)nc2cc1OCCOCCN(C)C,21.5 µM (active)
12,Nc1ncnc2c1ncn2[C@@H]1O[C@H](COP(=O)(O)OP(=O)(O)OP(=O)(O)OP(=O)(O)OC[C@@H]2O[C@H](n3cnc4c(N)ncnc43)[C@@H](O)[C@H]2O)[C@@H](O)[C@H]1O,inactive
13,COC1C(O)C(CO)OC1n1cnc2c(NC3CCCCC3)ncnc21 (stereo not given),inactive
14,COc1cc2nc(N3CC[C@H](N(C)C)C3)nc(NC3CC3)c2cc1OC,inactive
15,Nc1ncnc2c1ncn2C1CC(O)C(CO)O1 (stereo not given),inactive
16,CCCCC#Cc1nc(NC)c2ncn([C@@H]3O[C@H](CO)[C@@H](O)C3O)c2n1 (stereo not given in full),8.57 µM (active)
17,C/C(=C\CNc1ncnc2c1ncn2[C@@H]1O[C@@H](CO)[C@@H](O)[C@H]1O)CO,inactive
18,OC[C@@H]1O[C@H](n2cnc3c(SCc4ccccc4)ncnc32)[C@H](O)[C@H]1O,inactive

row,SMILES,Potency
1,COc1cc2nc(N3CCN(C)CC3)nc(NC3CCN(Cc4ccccc4)CC3)c2cc1OC,24.1 µM (active)
2,Nc1ncnc2c1ncn2[C@@H]1O[C@H](CO)C(O)[C@H]1O (stereo not given in full),1.36 µM (active)
3,NC(=S)c1ccc[n+]([C@@H]2O[C@@H](COP(=O)([O-])OP(=O)(O)OC[C@H]3O[C@@H](n4cnc5c(N)ncnc54)[C@H](OP(=O)(O)O)[C@@H]3O)C(O)C2O)c1 (stereo not given in full),inactive
4,CSc1nc(N)c2ncn([C@H]3O[C@H](COP(=O)(O)OP(=O)(O)O)[C@@H](O)[C@@H]3O)c2n1,inactive
5,CCN1CCCN(c2nc(NC3CCN(C(C)C)CC3)c3cc(OC)c(OCCCN4CCCCC4)cc3n2)CC1,24.1 µM (active)
6,Nc1nc(=S)c2ncn([C@H]3O[C@@H](CO)[C@@H](O)[C@@H]3O)c2[nH]1,13 µM (active)
7,CCN(CC)c1nc(NC2CCN(C)CC2)c2cc(OC)c(OC)cc2n1,27.1 µM (active)
8,CCNc1nc(N2CCCN(C)CC2)nc2cc(OC)c(OC)cc12,34.1 µM (active)
9,Nc1ncnc2c1ncn2[C@@H]1O[C@H](C(=O)NC2CC2)[C@@H](O)[C@H]1O,inactive
10,COc1cc2c(NC3CCN(C(C)C)CC3)nc(N3CCCN(C)CC3)nc2cc1OCCCN(C)C,24.1 µM (active)
11,Nc1nc(Cl)nc2c1ncn2[C@H]1C[C@H](O)[C@@H](CO)O1,inactive
12,O=c1[nH]cnc2c1ncn2C1O[C@H](CO)[C@@H](O)[C@H]1O (stereo not given in full),inactive
13,OC[C@@H]1O[C@@H](n2cnc3c(N[C@H]4CCC[C@@H]4O)ncnc32)[C@H](O)[C@H]1O,inactive
14,COc1cc2nc(N3CCCN(C)CC3)nc(NC3CCNCC3)c2cc1OC,21.5 µM (active)
15,COc1cc2c(NC3CCN(C)CC3)nc(N3CCCN(C)CC3)nc2cc1OCCCN1CCCCC1,24.1 µM (active)
16,Nc1ncnc2c1ncn2[C@@H]1O[C@H](CSCC[C@H](N)C(=O)O)[C@@H](O)[C@H]1O,inactive
17,COc1cc2nc(N3CCN(C(N)=O)CC3)nc(NC3CC3)c2cc1OC,27.1 µM (active)
